Measurements taken from PubChem BioAssay (Tox21).
“And” between values parts separate entries of the source, which are not always exact repeats. Equal values may be shown once. Where a structure was tested more than once in an assay, its records may differ in their call. The source made the active and inactive calls. Where a call stands in place of a potency, no number is given. Unless noted, calls follow the shape of the dose curve; as a rule, active = well fitted curve in the direction sought with a large enough effect in the repeat runs; inconclusive = weak or mixed curves; inactive = no such curve, though single readings can be large; an effect the other way counts as inactive or inconclusive.

What was measured:
[1] = qHTS assay for small molecule agonists of the p53 signaling pathway (AID 651631; calls by dose curve; also: nearly all actives have a fitted effect of over 15% in size; also: potency is read from the fitted curve at half-maximal effect)
Procedure, shortened: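 Fluorescence intensity from cleaved LiveBLAzer B/G substrate (2 h, room temperature) served as the signal. Beforehand, HCT-116 reporter cells bearing p53 response elements were treated 16 h at 37 °C with DMSO-dissolved compounds.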

[2] = qHTS assay for small molecules that induce genotoxicity in human embryonic kidney cells expressing luciferase-tagged ATAD5 (AID 651632); also: nearly all actives have a fitted effect of over 15% in size; also: potency is read from the fitted curve at half-maximal effect
Procedure, shortened: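 ATAD5-luc HEK293T, 2,000 cells/well; cpd or DMSO pin-transferred; 16 hr, 37C/5% CO2; Amplite 30 min RT; luminescence.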

[3] = qHTS assay for small molecule agonists of the p53 signaling pathway - cell viability (AID 651633; calls by dose curve; also: nearly all actives have a fitted effect of over 30% in size; also: potency is read from the fitted curve at half-maximal effect)
Procedure, shortened: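 p53RE-bla cells, seeded at 4,000 per well and rested 5 h at 37 C/5% CO2, received compounds in DMSO for 16 h at 37 C. CellTiter-Glo was then added, and luminescence was read after 30 min at room temperature to gauge cytotoxicity.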

[4] = qHTS assay for small molecules that induce genotoxicity in human embryonic kidney cells expressing luciferase-tagged ATAD5 - cell viability (AID 651634; calls by dose curve; also: nearly all actives have a fitted effect of over 25% in size)
Procedure, shortened: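 Fluorescence from CellTiter-Fluor, reporting protease activity within live cells, served as the viability read-out. HEK293T cells carrying luciferase-tagged ATAD5 had been treated with compound for 15.5 hr at 37C.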

[5] = qHTS assay for small molecule disruptors of the mitochondrial membrane potential - cell viability (AID 720634; calls by dose curve; also: nearly all actives have a fitted effect of over 20% in size; also: potency is read from the fitted curve at half-maximal effect)
Procedure, shortened: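 Cells: HepG2, 2,000/well, attached overnight. Compound 1 hr, 37 C/5% CO2. +m-MPI dye, +CellTiter-Glo 30 min RT. Readout: luminescence (ATP).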

[6] = qHTS assay to test for compound auto fluorescence at 590 nm (red) in HepG2 cells (AID 720674)
Procedure, shortened: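 Rose Bengal sodium served as the red fluorophore standard. HepG2 monolayers (overnight attachment, MEM with 10% FBS) were exposed to test compounds for 1 hr at 37 C and read at Ex 540/Em 590 nm.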

[7] = qHTS assay to test for compound auto fluorescence at 535 nm (green) in HepG2 cells (AID 720675)
[8] = qHTS assay to test for compound auto fluorescence at 460 nm (blue) in HEK293 cells (AID 720678); also: potency is read from the fitted curve at half-maximal effect
Procedure, shortened: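 Blue read-out at excitation 405 nm and emission 460 nm follows overnight compound exposure of HEK293 cells at 37C in 5% CO2. Activity is given as auto fluorescence equivalency to triamterene.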

[9] = qHTS assay to test for compound auto fluorescence at 590 nm (red) in HEK293 cells (AID 720679)
Procedure, shortened: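 Red channel, Ex/Em 540/590nm; signal expressed as equivalency to Rose Bengal sodium. HEK293, 2,000 cells/well, 10% dialyzed FBS; 23 nL compound pinned after 4-5 hr attachment; overnight 37C/5% CO2 before reading.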

[10] = qHTS assay to test for compound auto fluorescence at 535 nm (green) in HEK293 cells (AID 720680)
[11] = qHTS assay to test for compound auto fluorescence at 460 nm (blue) in HEK293 cell free culture (AID 720681); also: potency is read from the fitted curve at half-maximal effect
Procedure, shortened: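 Test compounds were pinned into cell-free culture medium (DMEM with 10% FBS) and fluorescence was read directly at Ex/Em 405/460 nm. Signals were expressed as fluorescence equivalents of triamterene, with DMSO vehicle as control.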

[12] = qHTS assay to test for compound auto fluorescence at 535 nm (green) in HEK293 cell free culture (AID 720682)
Procedure, shortened: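 Intrinsic compound fluorescence is measured in culture medium containing 10% FBS, with excitation at 485 nm and detection at 535 nm, referenced to fluorescein.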

[13] = qHTS assay to test for compound auto fluorescence at 590 nm (red) in HEK293 cell free culture (AID 720683)
Procedure, shortened: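 Tox21 10K library compounds were pinned into cell-free DMEM with 10% FBS and fluorescence was read at excitation 540 nm. Activity is expressed as Rose Bengal sodium equivalency.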

[14] = qHTS assay to test for compound auto fluorescence at 590 nm (red) in HepG2 cell free culture (AID 720684)
Procedure, shortened: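 Measured in medium alone (MEM containing 10% FBS) following pintool addition of compound; emission at 590 nm with 540 nm excitation, referenced to Rose Bengal sodium.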

[15] = qHTS assay to test for compound auto fluorescence at 460 nm (blue) in HepG2 cell free culture (AID 720685); also: potency is read from the fitted curve at half-maximal effect
Procedure, shortened: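 Compound (23 nL) or DMSO pinned into cell-free MEM with 10% FBS; blue fluorescence read at 405/460 nm excitation/emission, expressed as auto-fluorescence equivalency to triamterene.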

[16] = qHTS assay to test for compound auto fluorescence at 535 nm (green) in HepG2 cell free culture (AID 720686)
[17] = qHTS assay to test for compound auto fluorescence at 460 nm (blue) in HepG2 cells (AID 720687)
Procedure, shortened: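 Cells (2,000/well in MEM with 10% FBS) attached overnight at 37 C, then were exposed to compound or DMSO for 1 hr at 37 C, 5% CO2. Fluorescence read at Ex/Em 405/460 nm, expressed as triamterene-equivalent signal.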

[18] = target: Glucocorticoid receptor (Homo sapiens) (UniProt P04150); experiment: qHTS assay to identify small molecule agonists of the glucocorticoid receptor (GR) signaling pathway (AID 720691; active = well fitted activation curve with a large enough effect in the signal ratio in the repeat runs, not every such curve was filed as active; inconclusive = weak or mixed curves, or effect the other way; inactive = no such curve, though single readings can be large or run the other way; the % refers to the signal ratio; also: potency is read from the fitted curve at half-maximal effect); settings: GR-bla HeLa, beta-lactamase reporter ratio, 18 h; activation: at 62.4 µM (top of the series)
Procedure, shortened: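 Fluorescence intensity from LiveBLAzer B/G FRET substrate (2 h, room temperature) reports beta-lactamase expression driven by the glucocorticoid response element in GR-bla HeLa cells after 18 h compound exposure at 37 C.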

[19] = target: Glucocorticoid receptor (Homo sapiens) (UniProt P04150); experiment: qHTS assay to identify small molecule antagonists of the glucocorticoid receptor (GR) signaling pathway (AID 720692; active = well fitted inhibition curve with a large enough effect in the signal ratio in the repeat runs, not every such curve was filed as active; inconclusive = weak or mixed curves, or effect the other way; inactive = no such curve, though single readings can be large or run the other way; the % refers to the signal ratio; also: potency is read from the fitted curve at half-maximal effect)
Procedure, shortened: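 HeLa GR-bla cells; cmpd + dex 5 nM final, 18 h 37 C; LiveBLAzer B/G FRET substrate 2 h RT; fluorescence intensity read. Antagonist mode, qHTS.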

[20] = qHTS assay for small molecule disruptors of the mitochondrial membrane potential (AID 720635); also: potency is read from the fitted curve at half-maximal effect
Procedure, shortened: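 HepG2 cells (2,000/well) attached overnight at 37C, then took compound for 1 hr at 37C, 5% CO2. Mito-MPS dye was added for 30 min; fluorescence was read at 490/535 nm (monomers) and 540/590 nm (aggregates).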
Tags tell the direction and shape of the fitted curve or compound fluorescence and quenching.

Glucocorticoid receptor (Homo sapiens), sequence (P04150 whole entry, looked up): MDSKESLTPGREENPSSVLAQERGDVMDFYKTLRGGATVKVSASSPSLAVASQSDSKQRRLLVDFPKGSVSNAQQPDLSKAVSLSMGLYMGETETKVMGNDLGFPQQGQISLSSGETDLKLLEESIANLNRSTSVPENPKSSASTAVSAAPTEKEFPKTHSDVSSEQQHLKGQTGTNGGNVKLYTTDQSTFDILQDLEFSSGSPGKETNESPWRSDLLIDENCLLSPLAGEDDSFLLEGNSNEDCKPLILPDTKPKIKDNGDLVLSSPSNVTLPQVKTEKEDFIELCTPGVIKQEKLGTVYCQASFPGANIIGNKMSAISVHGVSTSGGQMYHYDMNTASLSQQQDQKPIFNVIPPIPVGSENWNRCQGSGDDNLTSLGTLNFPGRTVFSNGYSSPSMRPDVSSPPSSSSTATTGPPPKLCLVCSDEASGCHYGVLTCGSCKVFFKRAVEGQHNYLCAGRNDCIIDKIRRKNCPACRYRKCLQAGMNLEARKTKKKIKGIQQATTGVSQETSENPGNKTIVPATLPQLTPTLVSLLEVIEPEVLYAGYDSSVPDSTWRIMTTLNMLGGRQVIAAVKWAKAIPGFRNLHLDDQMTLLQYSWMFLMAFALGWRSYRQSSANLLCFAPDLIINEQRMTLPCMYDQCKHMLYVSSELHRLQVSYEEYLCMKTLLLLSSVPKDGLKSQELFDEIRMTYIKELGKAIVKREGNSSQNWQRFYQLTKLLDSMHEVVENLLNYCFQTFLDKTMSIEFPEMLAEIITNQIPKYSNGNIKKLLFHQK

Row | SMILES | Potency [1] | Potency [2] | Potency [3] | Potency [4] | Potency [5] | Potency [6] | Potency [7] | Potency [8] | Potency [9] | outcome [10] | Potency [11] | outcome [12] | Potency [13] | Potency [14] | Potency [15] | Potency [16] | Potency [17] | Potency [18] | Potency [19] | Potency [20]
1 | Oc1cccc2cc3cccc(O)c3c(O)c12 | inactive | inactive | inactive | inactive | inactive | inactive | inactive | inactive | inactive | inactive | inactive | inactive | inactive | inactive | inactive | inactive | inactive | inactive | inactive | 
2 | COCCCC/C(=N\OCCN)c1ccc(C(F)(F)F)cc1 | inactive | inactive | inactive | inactive | inactive | inactive | inactive |  | inactive | inactive | inactive |  | inactive | inactive | inactive | inactive | inactive | inactive | inactive | 
3 | O=C(OC[C@H]1O[C@@H](OC(=O)c2cc(O)c(O)c(OC(=O)c3cc(O)c(O)c(O)c3)c2)[C@H](OC(=O)c2cc(O)c(O)c(OC(=O)c3cc(O)c(O)c(O)c3)c2)[C@@H](OC(=O)c2cc(O)c(O)c(OC(=O)c3cc(O)c(O)c(O)c3)c2)[C@@H]1OC(=O)c1cc(O)c(O)c(OC(=O)c2cc(O)c(O)c(O)c2)c1)c1cc(O)c(O)c(OC(=O)c2cc(O)c(O)c(O)c2)c1 | 2.66 µM (active) and 10.4 µM (active) | inactive | 5.96 µM (active) and inactive |  | 10.6 µM (active) and inactive | inactive | inactive | inactive | inactive | inactive | inactive |  | inactive | inactive | inactive |  | inactive |  | inactive | 2.37 µM (active)
4 | NC(=O)CC[C@@H]1NC(=O)[C@H](Cc2ccccc2)NC(=O)[C@H](Cc2ccc(O)cc2)NC(=O)CCSSC[C@@H](C(=O)N2CCC[C@H]2C(=O)N[C@@H](CCCN=C(N)N)C(=O)NCC(N)=O)NC(=O)[C@H](CC(N)=O)NC1=O | inactive | inactive | inactive |  | inactive | inactive | inactive | inactive |  | inactive | inactive |  | inactive | inactive | inactive | inactive | inactive |  |  | inactive
5 | CN(C)c1ccc(C2(c3ccc(N(C)C)cc3)OC(=O)c3cc(N(C)C)ccc32)cc1 | 60.9 µM (active) | inactive | inactive |  |  | inactive | inactive | inactive | inactive | inactive | inactive | inactive | inactive | inactive | inactive | inactive | inactive | 4.35 µM [inconclusive] (active) |  | 21.6 µM (active)
6 | O=c1cc(-c2ccc(O)cc2)oc2cc(O)cc(O)c12 | 15.6 µM (active) and 43.3 µM (active) | 5.52 µM (active) and 4.86 µM (active) | inactive and 54.5 µM (active) |  | 4.92 µM (active) | inactive | inactive | inactive |  | inactive | inactive | inactive | inactive | inactive | inactive | inactive | inactive | inactive | 27.9 µM (active) and 27.5 µM (active) | 1.75 µM (active) and 1.37 µM (active)
7 | O=[N+]([O-])c1ccccc1Nc1ccccc1 | inactive | inactive | inactive |  | inactive | inactive | inactive | inactive | inactive | inactive | inactive | inactive | inactive | inactive | inactive | inactive |  | inactive |  | 
8 | Cc1nc(-c2ccc3c(c2)CCN(CCC2CCC(NC(=O)/C=C/c4ccc(F)cc4)CC2)CC3)no1 (centres undefined) | 27.4 µM (active) | 19.4 µM (active) | inactive |  | inactive | inactive | inactive | inactive | inactive | inactive | inactive | inactive | inactive | inactive | inactive | inactive | inactive | 21.9 µM (active) |  | inactive
9 | COc1cc(/C=C/C(=O)O[C@H]2CC[C@]34C[C@]35CC[C@]3(C)[C@@H]([C@H](C)CCC=C(C)C)CC[C@@]3(C)[C@@H]5CC[C@H]4C2(C)C)ccc1O | 7.5 µM (active) | 7.5 µM (active) | inactive |  | inactive | inactive | inactive | inactive |  | inactive | inactive | inactive | inactive | inactive | inactive |  | inactive | 1.51 µM [inconclusive] (active) | inactive | 
10 | CCCCCCCCn1sc(Cl)c(Cl)c1=O | 17.2 µM (active) | inactive | 30.6 µM (active) |  | 27.3 µM (active) | inactive | inactive | inactive | inactive | inactive | inactive | inactive | inactive | inactive | inactive | inactive | inactive |  |  | 
11 | Oc1ccc(Cl)cc1Sc1cc(Cl)ccc1O | 29.8 µM (active) | inactive | 26.6 µM (active) and 54.4 µM (active) |  | 9.44 µM (active) and 13.7 µM (active) | inactive | inactive | inactive | inactive | inactive | inactive | inactive | inactive | inactive | inactive | inactive | inactive |  |  | 2.11 µM (active) and 1.53 µM (active)
12 | CCOc1ccc2nc3cc(N)ccc3c(N)c2c1 | 11.9 µM (active) | inactive |  | inactive | inactive | inactive | inactive |  | inactive | inactive |  | inactive | inactive | inactive |  | inactive |  |  |  | 2.66 µM (active)
13 | CC[C@@]1(O)C(=O)OCc2c1cc1n(c2=O)Cc2cc3c(CN(C)C)c(O)ccc3nc2-1 | 0.237 µM (active) | inactive | 8.41 µM (active) |  | inactive | inactive | inactive | 17.8 µM [fluorescent] (active) | inactive | inactive | 14.1 µM (active) | inactive | inactive | inactive | 14.1 µM [fluorescent] (active) | inactive |  | inactive |  | 
